The whole screen tested about 310,000 compounds, of which about 11,000 (3.5%) were called active. Another 8% or so got no clear call; they are omitted. This is one part of a sample in which actives are shown more often than they occur. Values without a mark were called inactive. The call rests on the fitted dose curve; in most records, active means well fitted inhibition curve with a large enough effect; inconclusive means small, poorly fitted or top-dose-only effect, or effect the other way; inactive means flat fitted curve, though single readings scatter.
Assay: VP16 counterscreen qHTS for inhibitors of ROR gamma transcriptional activity;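 further: Gal4-VP16 expression switched on by copper sulfate through the metallothionein promoter; nearly all actives have a fitted effect of over 50% in size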
Settings: Drosophila S2 Gal4-VP16 UAS-luciferase, luminescence, 20 h; series mostly up to 53.6 µM; activity, negative = inhibition: at the top concentration
On the % scale 0 is the no-effect control and ±100 the full control effect; potency means the concentration at half of the fitted maximal effect.

In order of falling “activity, negative = inhibition” value:
1. O=C1CCC(C(=O)N2CCCCO2)CN1Cc1cccc(C(F)(F)F)c1 (centres undefined)  25.2%
2. Cc1cccnc1CC(C)NC(=O)c1cc(COc2cncc(Cl)c2)on1 (centres undefined)  15.6%
3. Cc1cc(C(=O)N/N=C/c2ccccc2[N+](=O)[O-])c(C)o1  13.8%
4. Cc1c(C(=O)NC2CCCCC2)oc2ccccc12  12.7%
5. CCOC(=O)c1ccc2[nH]c3c(c2c1)CCCC3NC=O (centres undefined)  10.2%
6. CC(=O)Nc1ccc(NC(=O)CC2CCCC2)cc1  5.63%
7. CCOC(=O)c1c(NC(=O)C(C)Sc2c[nH]c3ccccc23)sc2c1CCC2 (centres undefined)  4.95%
8. COc1cc(/C=C2\C(=N)N3N=C(CC(=O)N4CCOCC4)SC3=NC2=O)cc(OC)c1OC  4.69%
9. Cc1nc2ccccc2c(=O)n1NC(=O)c1ccccc1  4.4%
10. COc1cccc(N(CC(=O)NCCSc2ccccn2)S(C)(=O)=O)c1  3.01%
11. O=C(NCc1ccccn1)Nc1ccc(F)cc1  2.47%
12. NS(=O)(=O)c1ccc(CCNS(=O)(=O)c2cccc3cccnc23)cc1  2.36%
13. Cc1cc(Cl)c2oc(C(=O)NC(C)c3ccncn3)c(C)c2c1 (centres undefined)  1.75%
14. Cc1nn(C)c(Cl)c1CN1CCC(Oc2ccc(C(=O)N3CCCC3)cc2)CC1  1.32%
15. CN(C)C(=O)CCC(=O)N1CCCCC1C(=O)Nc1ccc(Oc2ccccc2F)cc1 (centres undefined)  1.2%
16. O=Cc1cn(Cc2ccccc2)nc1-c1cccnc1  1.13%
17. Cc1c(C(C)(C)O)[nH]c2ccc(C#N)cc12  0.547%
18. CCOC(=O)CSc1ccccn1  0.354%
19. CCOC(=O)C(Cc1ccccc1)NC(=O)CCC(=O)c1ccc(OC)cc1 (centres undefined)  0.0298%
20. CCc1ccc(N(CC(=O)Nc2sc3c(c2C(=O)OC)CCCC3)S(C)(=O)=O)cc1  -0.11%
21. O=C(OCC(=O)N1CCN(C(=O)c2ccco2)CC1)c1cccc(O)c1  -0.905%
22. CCCn1c2ccccc2c2cnn(CC(=O)NCCCN3CCCCC3CC)c(=O)c21 (centres undefined)  -1.01%
23. CCOCC(=O)Nc1sc2c(c1C(=O)OCC)CCCC2  -1.32%
24. O=C(O)CN1c2cccc3cccc(c23)S1(=O)=O  -1.33%
25. CCOC(=O)c1c(NC(=O)c2ccc(Br)o2)sc2c1CCCC2  -2.41%
26. CCCOC(=O)Nc1sc2c(c1C(=O)OCC)CCC2  -2.48%
27. COC(=O)[C@H](Cc1ccccc1)NC(=O)Nc1ccc(OC)cc1  -2.71%
28. Cc1ccnc(N2CCCC(C(=O)NC3CC3)C2)n1 (centres undefined)  -2.77%
29. O=C(C1CC1)N1N=C(c2ccc(Br)cc2)CC1(O)C(F)(F)F (centres undefined)  -2.99%
30. CC(Cc1cccs1)N(Cc1ccc(Cl)cc1)C(=O)c1ccncc1 (centres undefined)  -3.23%
31. Cc1ccc(C(=O)NCCNC(=O)c2ccccc2)cc1  -3.28%
32. O=C(O)c1ccccc1C(=O)NC1=NN(c2ccccc2)CC1  -3.3%
33. O=C(C[C@H]1C(=O)N(c2ccc(F)c(F)c2)C[C@@H]1Cc1ccccc1)Nc1ccccc1  -4.57%
34. O=C(Nc1sc2c(c1C(=O)O)CCC2)c1ccccc1F  -5.29%
35. Clc1ccc(CN2CCN(/N=C/c3cccnc3)CC2)cc1  -6.15%
36. COc1cc(C(=O)N2CCN(C3CCC(C)CC3)CC2)cc(OC)c1OC (centres undefined)  -7.5%
37. Cc1ccc(CN2CCNC(=O)C2CC(=O)NCc2csc(C(C)C)n2)cc1 (centres undefined)  -8.27%
38. COC(=O)C1(O)CC(C(C)C)=NN1C(=O)c1ccc(Cl)cc1 (centres undefined)  -8.55%
39. Cc1cccc(NS(=O)(=O)c2ccc(C(=O)NCC(C)(C)N3CCOCC3)cc2)c1C  -9.11%
40. C/C(=N\NC(=O)c1cccnc1)c1ccc(-c2ccccc2)cc1  -12.5%
41. CN(C)/N=C/c1cc(Cl)cc([N+](=O)[O-])c1O  -13.3%
42. CC(C)(COC(=O)Nc1ccccc1)COC(=O)Nc1ccccc1  -19.9%
43. COc1cccc(NC(=S)NCc2ccccn2)c1  -77.5%

For `O=C1/C(=C\c2cccnc2)CN(Cc2ccccc2)C/C1=C\c1cccnc1`, the Potency was 2 µM (active).
With `O=C(N/N=C/c1cc(Cl)cc([N+](=O)[O-])c1O)C(O)(c1ccccc1)c1ccccc1` the Potency was 0.891 µM (active).
For `COc1ccc(C=C(C#N)C#N)c(CSc2ccccn2)c1`, the Potency was 15.8 µM (active).
For `Cc1ccnc(-n2sc3ccccc3c2=O)n1`, the Potency was 11.2 µM (active).
For `O=C(c1ccc(Cl)cc1)N1N=C(c2ccccn2)CC1(O)C(F)(F)F` (centres undefined), the Potency was 4.47 µM (active).
In the case of `CCC(C)c1ccc(NC(=S)NCc2ccccn2)cc1` (centres undefined), the Potency is reported as 8.91 µM (active).
With `COc1cc([C@H](Cc2ccccc2)NC(C)=O)oc(=O)c1` the Potency was 11.2 µM (active).
In the case of `C/C(=N\NC(=O)c1ccc(C)cc1)C1C(=O)c2ccccc2C1=O`, the Potency is reported as 0.562 µM (active).
In the case of `CCOC(=O)c1c(NC(=S)NC)sc2c1CCCC2`, the Potency is reported as 1.41 µM (active).
With `CCN(CC)CC(=O)Nc1sc2c(c1C(=O)c1ccccc1C)CCC2` the Potency was 17.8 µM (active).
With `CCOC(=O)c1c(NC(=S)Nc2ccccc2C)sc2c1CCC2` the Potency was 5.62 µM (active).
